Many of the other results were omitted from the sample, so hits are more common in it than they were.
MARV entry inh: Marburg virus entry inhibition. 300,000 tested, 1.8% active. Marburg virus pseudotyped entry inhibition, cell reporter. Potency, µM (series often up to 37.8 µM), hits mostly inhibitors; calls by dose curve; tested in HEK293 cells
VACV Venus inh: inhibitors of vaccinia virus (Venus reporter). Vaccinia virus Venus reporter expression, fluorescence. Potency, µM (doses to about 36.5 µM), usual class: inhibitors. 330,000 tested, 0.46% active; calls by dose curve; tested in A549 cells; further: nearly all actives have a fitted effect of over 30% in size
VACV mCherry inh: inhibitors of vaccinia virus infection (mCherry reporter signal) | Vaccinia virus mCherry reporter infection, fluorescence | AID 720579 | Potency, µM (top dose mostly 36.5 µM), most hits filed as inhibitors | 310,000 tested, 0.63% active; calls by dose curve; tested in A549 cells; further: nearly all actives have a fitted effect of over 35% in size
CHX counter: counter-screen for Shiga toxin inhibitors: cycloheximide protein synthesis inhibition. cell reporter, cycloheximide protein synthesis inhibition counterscreen. max response, %. 300,000 tested, 12% active. AID 2314; in the data active means max response mostly above about 13%, no sharp cut-off; inactive means mostly below about 14%; further: read at 38.3 µM for the half of the compounds with a filed dose
Shiga toxin inh: inhibitors of Shiga toxin in Vero cells. AID 2315. inhibition, % at 38.7 µM. 290,000 tested, 9.2% active. Vero cells, Shiga toxin protein synthesis inhibition reporter; in the data active means inhibition mostly above about 28%, no sharp cut-off; inactive means mostly below about 43%
LASV entry inh: inhibitors of Lassa virus binding or cell entry; Potency, µM (series often up to 37.9 µM), actives largely listed as inhibitors; 300,000 tested, 1.2% active; Lassa virus pseudotype entry inhibition, cell reporter; calls by dose curve; tested in HEK293 cells; further: nearly all actives have a fitted effect of over 50% in size
Large screens that a line does not name were inactive.

COc1ccc(C(c2c(NC(=O)c3ccco3)sc(C)c2C)N2CCOCC2)cc1 (stereo not drawn)	LASV entry inh inconclusive (no result: CHX counter, Shiga toxin inh)
O=C(CCCOc1ccccc1)N1CCN(C(=O)c2ccco2)CC1	MARV entry inh inconclusive, CHX counter 21, Shiga toxin inh 88 (no result: VACV Venus inh, VACV mCherry inh)
CC1=C/C(=N\NC(=S)NCCc2ccccc2)CC(C)(C)C1	CHX counter 22.5, Shiga toxin inh 82.1
COc1ccc(N=C/C=C2\C=C(c3ccccc3)OC(C)(C)O2)cc1	MARV entry inh inconclusive, CHX counter 17 (no result: VACV Venus inh, VACV mCherry inh)
O=C(c1cccc(Cn2cccn2)c1)N1CCC(n2c(C3CCCO3)nc3cc(C(F)(F)F)ccc32)CC1 (stereo not drawn)	none (no result: MARV entry inh, CHX counter, Shiga toxin inh, LASV entry inh)
Nc1c(C(=O)c2ccc(Br)cc2)oc2ccccc12	CHX counter 30, Shiga toxin inh 45
COc1ccc2c(c1)sc1nc(-c3ccccc3)cn12	MARV entry inh 0.708µM, LASV entry inh 0.501µM
COc1ccccc1CNC(=O)CCCc1ccccc1	CHX counter 23, Shiga toxin inh 65
O=C(Cn1cc(C(=O)COc2ccccc2)c2ccccc21)NCc1ccco1	CHX counter 25, Shiga toxin inh 52 (no result: VACV mCherry inh)
COc1ccc(OCC(=O)N/N=C2\CCCc3ccccc32)cc1	none
CCOC(=O)C1CCN(C(=O)c2ccc3c(c2)sc2nc(-c4ccc(OC)cc4)cn23)CC1	none (no result: MARV entry inh, CHX counter, Shiga toxin inh)
O=S(=O)(c1ccccc1)C1(S(=O)(=O)c2ccccc2)CCCC1	LASV entry inh inconclusive (no result: VACV Venus inh, VACV mCherry inh)
Cc1cc(C)cc(NC2=C(N)C(=O)c3ccccc3C2=O)c1	CHX counter 42.6, Shiga toxin inh 121.5 (no result: MARV entry inh, VACV Venus inh, VACV mCherry inh, LASV entry inh)
COc1ccc(-c2ocnc2C(=O)NCc2nn(-c3ccccc3)nc2C)cc1	none (no result: MARV entry inh, VACV Venus inh, VACV mCherry inh, LASV entry inh)
CC(=O)c1ccc(N2CCN(S(=O)(=O)c3cc4c(cc3C)NC(=O)CO4)CC2)cc1	none (no result: MARV entry inh, VACV Venus inh, VACV mCherry inh, LASV entry inh)
COc1ccc(S(=O)(=O)Nc2cccc3cccnc23)c([N+](=O)[O-])c1	none (no result: MARV entry inh, VACV Venus inh, VACV mCherry inh, LASV entry inh)
Cc1ccc(/C=N/N2CCN(Cc3ccccc3)CC2)cc1	MARV entry inh inconclusive, CHX counter 17
CCOC(=O)c1ccc(NC(=O)COc2cccc3c(=O)n(C)ccc23)cc1	VACV mCherry inh inconclusive (no result: MARV entry inh, CHX counter, Shiga toxin inh)
COc1ccc(N2CC(NC(=O)/C=C\c3ccc4c(c3)OCO4)CC2=O)cc1OC (stereo not drawn)	none (no result: MARV entry inh, CHX counter, Shiga toxin inh)
CC1CCCC(NC(=S)Nc2ccc(SC(F)F)cc2)C1C (stereo not drawn)	MARV entry inh inconclusive, VACV Venus inh 11µM, VACV mCherry inh inconclusive, CHX counter 25, LASV entry inh inconclusive
Cc1c(Cl)cccc1NC(=S)NCCc1ccccn1	none
COc1ccc(NC(=O)C2CCCN(S(=O)(=O)c3c(C)[nH]c(=O)[nH]c3=O)C2)cc1Cl (stereo not drawn)	none
CC(=O)c1cccc(NC(=O)Nc2ccc3c(c2)OCO3)c1	MARV entry inh inconclusive, CHX counter 38.4, Shiga toxin inh 88.3
CC(C)Oc1ccc(CNC(=O)c2ccccc2NC(=O)c2nsc3ccccc23)cc1	none (no result: MARV entry inh, CHX counter, Shiga toxin inh)
Cc1cccc(OCC(=O)Nc2cc(NC(=O)COc3cccc(C)c3C)cc(C(=O)O)c2)c1C	none (no result: MARV entry inh, VACV Venus inh, VACV mCherry inh, LASV entry inh)
C(=N\Nc1nc2ccccc2[nH]1)/c1ccc2ncccc2c1	MARV entry inh inconclusive, VACV Venus inh 0.89µM, VACV mCherry inh 1.6µM, CHX counter 58, Shiga toxin inh 58, LASV entry inh inconclusive
O=C(NCc1ccc(F)cc1)Nc1cccc([N+](=O)[O-])c1	none (no result: MARV entry inh, LASV entry inh)
O=C(Nc1nc2ccccc2[nH]1)c1ccc(Br)o1	MARV entry inh inconclusive, CHX counter 47, Shiga toxin inh 83, LASV entry inh inconclusive
CCNS(=O)(=O)c1ccc(CCC(=O)Nc2ccc3c(c2)OCO3)cc1	MARV entry inh inconclusive
COc1ccc(CCNC(=O)/C=C/c2ccc3ccccc3n2)cc1OC	MARV entry inh inconclusive, VACV Venus inh inconclusive, VACV mCherry inh inconclusive, CHX counter 13.6 (no result: LASV entry inh)
S=C(NCCc1ccccc1)Nc1ccccc1Cl	none
CC(=O)OC(C)(C)/C=C/C(=O)[C@](C)(O)C1[C@H](O)C[C@@]2(C)C3CC=C4C(C=C(O[C@@H]5O[C@H](CO)[C@@H](O)[C@H](O)[C@H]5O)C(=O)C4(C)C)[C@]3(C)C(=O)C[C@]12C (stereo partly drawn)	VACV Venus inh 22µM (no result: MARV entry inh, CHX counter, Shiga toxin inh, LASV entry inh)
COc1ccc(Cl)cc1NC(=O)c1cc2ccc3ccc(C)[nH]c3c2n1	none (no result: MARV entry inh, CHX counter, Shiga toxin inh)
COc1cccc(-c2nc(-c3ccccc3)no2)c1	MARV entry inh inconclusive, CHX counter 37, Shiga toxin inh 63, LASV entry inh 14µM
S=C(c1ccc(-c2ccc(Cl)c(Cl)c2)o1)N1CCOCC1	CHX counter 62, Shiga toxin inh 96, LASV entry inh inconclusive
N#Cc1ccsc1NC(=O)CCc1ccccc1	MARV entry inh inconclusive, VACV mCherry inh inconclusive, CHX counter 32, Shiga toxin inh 68 (no result: LASV entry inh)
CCc1ccc2nc(N3CCN(C(=O)C(C)(C)C)CC3)sc2c1	CHX counter 23, Shiga toxin inh 55 (no result: MARV entry inh, VACV Venus inh, VACV mCherry inh, LASV entry inh)
COc1cc2ccccc2cc1C(=O)N/N=C/c1ccc2c(c1)OCO2	none (no result: MARV entry inh, VACV Venus inh, VACV mCherry inh, LASV entry inh)
O=c1c(O)c(-c2ccc(O)c(O)c2)oc2c(O)c(O)cc(O)c12	none (no result: MARV entry inh, CHX counter, Shiga toxin inh, LASV entry inh)
C/C(=N\NC(=S)NCc1ccccc1)c1ccc2ccccc2c1	MARV entry inh inconclusive, LASV entry inh 2.3µM
CCCCN(C)S(=O)(=O)c1ccc(C(=O)N(CCN(C)C)c2nc3ccc(C)cc3s2)cc1	CHX counter 19.8, Shiga toxin inh 44.2 (no result: MARV entry inh, VACV Venus inh, VACV mCherry inh, LASV entry inh)
Cc1ccc2nc(N(CCCN(C)C)C(=O)c3ccc(S(=O)(=O)N4CCCCCC4)cc3)sc2c1	MARV entry inh inconclusive, VACV Venus inh inconclusive, LASV entry inh inconclusive
C#CC(C)(C)NC(=O)c1ccc(-c2ccccc2F)cc1	MARV entry inh inconclusive, CHX counter 30, Shiga toxin inh 64
O=C(c1ccc(-c2ccc([N+](=O)[O-])cc2Cl)o1)N1CCOCC1	MARV entry inh inconclusive, CHX counter 26, Shiga toxin inh 57
Cc1ccc(CNC(=O)C(=O)NCC(c2cccs2)S(=O)(=O)c2ccc(C)cc2)cc1 (stereo not drawn)	LASV entry inh inconclusive (no result: MARV entry inh, CHX counter, Shiga toxin inh)
O=C(O)/C=C/C(=O)Nc1ccc2c(c1)C(=O)c1ccccc1C2=O	CHX counter 62, Shiga toxin inh 135 (no result: MARV entry inh, VACV Venus inh, VACV mCherry inh, LASV entry inh)
O=C(Nc1ccc2oc(-c3ccc(Cl)c(Cl)c3)nc2c1)c1ncn[nH]1	MARV entry inh inconclusive, CHX counter 27, LASV entry inh inconclusive
CCN(C=NC1=NN(c2cccc(C(F)(F)F)c2)CC1)CC	MARV entry inh inconclusive, CHX counter 37
COc1ccc(NC(=O)c2cc(-c3ccc(C)cc3)on2)cc1OC	none
CCOC(=O)Nc1ccc2c(c1)C(=NNC(N)=S)c1ccccc1-2	MARV entry inh 13µM, VACV Venus inh 16µM, VACV mCherry inh 11µM, LASV entry inh inconclusive (no result: CHX counter, Shiga toxin inh)

Compound activity: PubChem BioAssay, National Center for Advancing Translational Sciences (NCATS)
